Assay outcomes from PubChem BioAssay.
HCV inh – blocks hepatitis C virus; Potency, µM (series often up to 41.8 µM), for inactives: top-dose activity change, negative = inhibition, usual class: inhibitors; actives 3.4% (n = 340,000); Huh7.5.1 HCVcc-Cre infection, luciferase reporter, 44 h; active means well fitted inhibition curve with a large enough effect; inconclusive means small, poorly fitted or top-dose-only effect, or another doubt; inactive means no such curve, though single readings can be large or run the other way; further: potency means the concentration at half of the fitted maximal effect
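Cells (1,000/well) were plated 4 h before compound, then infected with HCVcc-Cre virus (~0.5 moi). After 44 h further culture, infection was read as luciferase luminescence following a 15 min substrate incubation at room temperature.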
Vaccinia mCherry – vaccinia inhibition (mCherry reporter); Vaccinia virus mCherry reporter infection, fluorescence; Potency, µM (doses to about 36.5 µM), inactives show at the highest dose activity change, negative = inhibition, most hits filed as inhibitors; actives 0.63% (n = 310,000); AID 720579; calls by dose curve; tested in A549 cells; further: potency means the concentration at half of the fitted maximal effect; nearly all actives have a fitted effect of over 35% in size
HCMV antiviral – blocks human cytomegalovirus replication. activity change, negative = inhibition, % at 57.5 µM. AID 1259415. HFF cells, HCMV-luciferase reporter, 72 h; hits give low values. actives 4.5% (n = 410,000); in the data active means activity change below about -60%; inconclusive means no clear call, values can overlap the other calls; inactive means above about -39%
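Human foreskin fibroblasts infected with luciferase-reporter HCMV at MOI 1 PFU/cell, compounds at two doses. Luciferase measured 72 h post infection; normalized to buffer-only basal and Salinomycin (10uM) controls.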
Vaccinia Venus – inhibitors of vaccinia virus (Venus reporter) | Potency, µM (series often up to 36.5 µM), for inactives: top-dose activity change, negative = inhibition, hits mostly inhibitors | Vaccinia virus Venus reporter expression, fluorescence | AID 720580 | actives 0.46% (n = 330,000); calls by dose curve; tested in A549 cells; further: potency means the concentration at half of the fitted maximal effect; nearly all actives have a fitted effect of over 30% in size
FMDV antiviral – foot and mouth disease virus antiviral activity | FMDV antiviral cell-based qHTS | Potency, µM (series often up to 57.9 µM), for inactives: at the top dose activity change, negative = inhibition, usual class: inhibitors | actives 1.2% (n = 410,000) | AID 1159524; calls by dose curve; tested in HEK293T cells; further: read-out not given here; potency means the concentration at half of the fitted maximal effect; nearly all actives have a fitted effect of over 45% in size
* = called active by the depositor; i = inactive; u = inconclusive; x = not tested or not shown. This is a sample that favours compounds with a hit; in the whole collection about 7.3% have one here. On the % scale 0 is the no-effect control and ±100 the full control effect.

SMILES | HCV inh | Vaccinia mCherry | HCMV antiviral | Vaccinia Venus | FMDV antiviral
Nc1nc(CCl)nc(Nc2ccccc2)n1 | u | x | -91.2* | x | 37.9%
CN(c1ccccc1)S(=O)(=O)c1ccc(Cl)c(C(=O)Nc2ccccc2N2CCOCC2)c1 | 11.2µM* | -24.0% | -31.8 | -11.5% | -27.1%
Cc1cc(C(=O)CSc2nnnn2C)c(C)n1-c1ccc2c(c1)OCCO2 | -8.1% | x | 52.8 | x | 13.9%
CCOc1cc(C(=O)OCC(=O)c2c[nH]c3ccccc23)ccc1OCC(=O)N1CCOCC1 | u | -14.8% | 51.5 | -12.4% | -12.5%
Cc1ccc(NC(=S)NCCc2ccccc2)nc1 | u | -10.6% | -115.0* | -23.7% | -0.1%
N#Cc1c(N)nc(SCc2ccccn2)c(C#N)c1-c1cccs1 | u | x | -68.5* | x | -1.3%
CCOc1ccc(NC(=S)NCc2ccc3[nH]c(C)cc3c2)cc1 | 11.2µM* | x | -12.7 | x | 25.6%
CCOC(=O)/C=C1\CN(Cc2cc(OC)c(OC)c(OC)c2)S(=O)(=O)c2ccccc21 | 3.16µM* | -1.8% | u | u | -26.3%
CN(c1ccc(F)cc1)S(=O)(=O)c1ccc(Cl)c(C(=O)NCC2(N3CCOCC3)CCCCC2)c1 | 11.2µM* | u | -37.6 | -16.3% | u
CCn1cc(C(=O)NCc2ccccc2OC)c(=O)c2cc(S(=O)(=O)N3CCCCC3)ccc21 | x | i | -76.7* | -22.2% | -25.5%
S=C(NCCSCc1ccccc1Cl)Nc1ccccc1 | u | -28.0% | -21.5 | -25.3% | 49.8%
Cc1ccccc1Nc1c(-c2ccc(N3CCOCC3)cc2)nc2ccc(Br)cn12 | x | -17.9% | 19.4 | -9.1% | 29.1%
COc1cc(C(=O)OCC(=O)c2c[nH]c3ccccc23)ccc1OCC(=O)N1CCOCC1 | -24.2% | x | -63.9* | x | -20.6%
C(=N\N1CCN(c2ccccn2)CC1)/c1ccccn1 | 17.5% | -13.2% | -29.7 | -4.5% | 53.1%
COc1ccc(N(C)S(=O)(=O)c2cccc(C(=O)Nc3ccc(N4CCOCC4)cc3)c2)cc1 | u | x | -31.0 | x | u
CC(=O)Nc1cccc(Nc2cc(C)nn2C)c1 | x | 8.7% | 29.0 | 1.3% | -0.7%
CCCNC(=S)Nc1ccccc1 | 8.5% | i | -64.9* | -9.7% | 13.3%
O=[N+]([O-])c1ccc(NCCc2ccccc2)c(Br)c1 | u | -2.0% | 36.4 | -15.7% | -4.1%
C=CCn1c(SCC(=O)Nc2cccnc2Cl)nnc1-c1ccc(Cl)cc1 | -4.4% | -2.8% | -36.7 | -22.9% | u
Cc1ccc(NC(=O)Cn2c(=O)ccc3cc(S(=O)(=O)N4CCC(C)CC4)ccc32)cc1C | x | -19.2% | 11.5 | -28.1% | -6.6%
CC(C)c1nn2c(=O)cc(COC(=O)CNC(=O)c3ccccc3Cl)nc2s1 | x | -1.5% | 13.8 | 4.6% | -2.5%
CN(Cc1ccc(OCC(O)CN2CCCCC2)cc1)Cc1ccnc2ccccc12 (centres undefined) | 5.62µM* | u | -65.8* | u | u
c1ccc(CCc2nn3c(Cn4cnc5ccccc54)nnc3s2)cc1 | -5.1% | -25.0% | -4.6 | -18.5% | u
CN(C)CCCNC(=S)Nc1ccc(-c2ccccc2)cc1 | 11.2µM* | u | 0.0 | u | -9.9%
O=C(NCCc1ccc(Cl)cc1)C1CCN(S(=O)(=O)N2CCCC2)CC1 | -24.1% | i | -21.4 | -10.4% | x
CCC[C@H]1[C@H](NCc2ccccc2)CC[C@@]23CCCN2C(=O)CCC[C@@H]13 | x | x | -6.7 | x | x
O=C(NC1CCCC1)c1nc2ccccc2nc1-c1ccc(F)c(F)c1 | x | x | 64.1 | x | x
O=C(/C=C/c1ccccc1Cl)Nc1ccccc1 | u | i | 130.6 | -20.9% | -15.6%
CC(C)C(=O)N1CCCC1(C)C(=O)N(C)Cc1cccc2ccccc12 (centres undefined) | x | 43.5% | -11.8 | -2.3% | -9.9%
COC(=O)/C=C1/S/C(=N/NC(=O)c2ccccc2C)NC1=O | 14.2% | x | -104.8* | x | -15.2%
